Laboratory results from PubChem BioAssay AID1321 (The Scripps Research Institute Molecular Screening Center, 2008).
Screen size: about 220,000 compounds; about 2,600 (1.2%) were called active.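 Rule for the calls: active = activation above the mean of all tested compounds plus 3 SD, set per screening run (cut at about 8.8% in these data); inactive = the rest.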 This excerpt belongs to a sample that is enriched for actives.

biological target: Wee1-like protein kinase (Homo sapiens) (UniProt P30291); assay: Wee1 degradation inhibitors, primary screen, cell-based, HeLa, Wee1K328M-luciferase, luminescence (AID 1321); conditions: HeLa Luc-Wee1K328M stability, at 5 µM, active compounds read high, 100% = proteasome inhibitor MG132 effect;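 note: cells exposed to compound for 20 h before luminescence read; 0% = DMSO alone and 100% = MG132 at 30 µM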

Reporter increase, inactive:
O=C(Nc1cccnc1)c1cc([N+](=O)[O-])ccc1Cl -1.81%
CC(=O)N1CCC(N(C(=O)Nc2ccc(Cl)cc2)C(C)C)CC1 -1.37%
CCCCCCCCCCCCN1C(=O)CSC1c1cccnc1 (centres undefined) -0.61%
CSc1nnnn1-c1c(C)cc(C)cc1C -0.91%
CCOC(=O)C1CCN(C(=O)C2CCN(S(=O)(=O)c3c(C)noc3C)CC2)CC1 -0.61%
CCC1CCc2c(sc(NC(C)=O)c2C#N)C1 (centres undefined) 1.63%
COc1ccccc1-n1cn[nH]c1=S -1.47%
COc1ccc([N+](=O)[O-])cc1N(CC(O)CN(CC(C)C)CC(C)C)S(=O)(=O)c1ccc(C)cc1 (centres undefined) -0.64%
O=C(NNc1ccccn1)c1ccc(Cl)nc1 -1.7%
COCC(C)OC(=O)c1c(N)n(CCCN2CCOCC2)c2nc3ccccc3nc12 (centres undefined) -0.94%
CN(CCC1CCOCC1)Cc1cn[nH]c1-c1ccc(-c2ccccc2)cc1 -2.58%
O=[N+]([O-])c1ccc(N2CCSCC2)cc1O 1.05%
O=C(COC(=O)c1ccc(NS(=O)(=O)c2cccs2)cc1O)Nc1ccc(F)cc1 -0.64%
COc1cccc(-n2c(=S)[nH]c3c(oc4ccccc43)c2=O)c1 5.9%
Cc1cc(C(=O)OCC(=O)Nc2nccs2)c2ccccc2n1 -2.08%
CCOC(=O)c1ccc(NC(=O)C2CC(=O)Nc3nc4ccccc4n32)cc1 (centres undefined) -0.26%
O=C(CSc1nn(-c2ccc(F)cc2)c(=S)s1)NC1CCS(=O)(=O)C1 (centres undefined) 0.51%
COc1ccccc1N1CCN(CCCCOc2ccc(F)cc2)CC1 1.24%
O=C(CCCl)Nc1ccc(S(=O)(=O)NCc2ccco2)cc1 4.12%
CN(C)S(=O)(=O)N1CCN(c2ccc([N+](=O)[O-])cc2)CC1 6.3%
Cc1cccc(OCC(=O)NC(=S)Nc2ccccc2N2CCOCC2)c1 0.28%
Cc1ccccc1OCC(=O)Nc1ccc(N2CCN(C(=O)C(C)C)CC2)c(Cl)c1 -0.59%
Cc1ccc(C(=O)NNc2ncnc3ccccc23)cc1 -1.2%
O=C(CC1CCCCC1)NCc1ccco1 0.37%
Cc1coc2cc3oc(=O)c(CCC(=O)O)c(C)c3cc12 5.73%
Cc1cccc(C(=O)c2cccc(C)c2)c1 -0.47%
O=C1/C(=C/c2coc3ccc(O)cc3c2=O)SC(=S)N1c1ccccc1 -0.03%
O=C1NC(=Nc2ccc(Cl)cc2)SC1Cc1cccc(Cl)c1Cl (centres undefined) -1.02%
CCOC(=O)c1sc2nc(SC)nc(-c3ccccc3)c2c1N 0.82%
CC(C)COC(=O)n1c(=O)oc2ccc(S(=O)(=O)N3CCCCC3)cc21 -1.87%
CC(C)CNC(=O)CC(NCC(C)C)C(=O)O (centres undefined) -0.85%
CCc1c(C)sc(NC(=O)/C=C/c2ccc3c(c2)OCO3)c1C(=O)OC -2.27%
CCOc1ccc(N2C(=O)CC(N(O)c3ccccc3)C2=O)cc1 (centres undefined) 7.01%
O=C(CNC(=O)c1cc2c(s1)CCC2)Nc1ccccc1Br 5.95%
O=[N+]([O-])/C=C1\CCCCCN1 -2.66%
CCOC(=O)c1c(C)nn(-c2ncccc2NC(=O)CCC(=O)O)c1C -3.19%
COc1ccc(/C=N/NC(=O)CNC(=O)c2ccc(S(=O)(=O)N3CCCC3)cc2)c(OC)c1 0.74%
COc1cc(/C=N\Nc2nc(-c3cccs3)c(NC(C)=O)s2)ccc1O -1.53%
Nc1c(-c2ccc(F)cc2)cnc2ncnn12 -2.59%
Cn1cc(S(=O)(=O)NC(c2ccccc2)c2ccccc2)c(=O)n(C)c1=O -2.84%
O=c1c2ccccc2nc(CSc2nnnn2-c2ccccc2)n1-c1ccccc1 5.88%
O=C(N/N=C/c1coc2ccccc2c1=O)c1cc2ccccc2o1 2.23%
O=C(Nc1cccc(C(F)(F)F)c1)c1ccc(N2CCNCC2)c([N+](=O)[O-])c1 1.22%

Reporter increase, active:
O=S(=O)(NCc1ccccn1)c1ccc(Br)s1 9.46%
OCCNc1nc2ccccc2n1-c1ncnc2sc3c(c12)CCC3 13.6%
CC(C)c1ccc(Nc2ncccc2C#N)cc1 19.9%
Cc1ccc(S(=O)(=O)/N=C(/Nc2ccccn2)c2ccc(Cl)cc2)cc1 11.1%
CC1CCN(Cc2nc(-c3ccc(Cl)cc3)no2)CC1 8.97%
COc1ccccc1N1CCN(c2ccc([N+](=O)[O-])nc2)CC1 12.9%
Cc1ccc(N=C2NC(=O)c3cccc([N+](=O)[O-])c32)cc1 8.82%
Cn1c(=O)n(C)c2cc(NS(=O)(=O)c3ccc(F)cc3)ccc21 12.5%
CC(OC(=O)c1ccc(NS(=O)(=O)c2ccc3[nH]c(=O)[nH]c3c2)cc1)C(=O)Nc1cccc(Cl)c1Cl (centres undefined) 24.1%
CS(=O)(=O)N1CCC(C(=O)N2CCN(c3ccccc3)CC2)CC1 11.4%
COc1ccc(CS(=O)/C(Cl)=C(/Cl)C(=O)Nc2ccc(OC)nc2)cc1 (centres undefined) 17.4%
